Test results: PubChem BioAssay (Tox21)
Records with an inconclusive call do not appear. Where a call stands in place of a potency, no number is given. Active and inactive are the calls of the source. Unless noted, calls follow the shape of the dose curve; as a rule, active = well fitted curve in the direction sought with a large enough effect in the repeat runs; inconclusive = weak or mixed curves; inactive = no such curve, though single readings can be large; an effect the other way counts as inactive or inconclusive.

Legend:
[1] = target: Retinoic acid receptor RXR-alpha (Homo sapiens) (UniProt P19793); assay: qHTS assay to identify small molecule agonists of the RXR signaling pathway (AID 1159527; calls by dose curve; also: nearly all actives have a fitted effect of over 35% in size)
Method in brief: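 GeneBLAzer RXR-alpha-UAS-bla HEK 293T cells in 2% charcoal-stripped FBS medium were exposed to compounds for 16 hr at 37 C in agonist mode. Beta-lactamase reporter read as 460/530 nm FRET ratio after 2 hr substrate loading.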

[2] = qHTS assay to identify small molecule agonists of the RXR signaling pathway - cell viability counter screen (AID 1159529); also: series mostly up to about 77 µM; nearly all actives have a fitted effect of over 50% in size
Method in brief: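 RXR-alpha-UAS-bla HEK 293T cells in medium with 2% charcoal-stripped FBS were pre-incubated 5 hr, then compound-treated 16 hr at 37 C. Viability was read by CellTiter-Glo luminescence in the same wells as the beta-lactamase assay, with tetraoctyl ammonium bromide as positive control.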

[3] = qHTS assay to identify small molecule antagonists of the retinoid acid receptor (RAR) signaling pathway - cell viability counter screen (AID 1159551); also: nearly all actives have a fitted effect of over 35% in size
Method in brief: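 Retinol-stimulated (1 uM final) C3RL4 cells, compound 6 h, 37 C; readout CellTiter-Glo luminescence (ATP) after 30 min RT incubation.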

[4] = qHTS assay to identify small molecule antagonists of the retinoic acid receptor (RAR) signaling pathway (AID 1159552; also: nearly all actives have a fitted effect of over 50% in size)
Method in brief: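 Retinol signaling pathway inhibitors screened in C3RL4 RARE-luciferase reporter cells seeded overnight at 37 C, then compounds added with 1 uM (final) retinol as pathway substrate. After 6 hr at 37 C, luciferase luminescence read after 30 min at room temperature.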

[5] = qHTS assay to identify small molecule agonists of the retinoic acid receptor (RAR) signaling pathway (AID 1159553)
Method in brief: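 Reporter readout comes from luciferase under RARE control in C3RL4 cells; compound exposure lasts 6 hr at 37 C in 5% CO2, and luminescence is recorded following a 30 min room-temperature incubation with reagent.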

[6] = qHTS assay to identify small molecule antagonists of the estrogen related receptor (ERR) signaling pathway from Tox21 library - cell viability counter screen (AID 1224834); also: nearly all actives have a fitted effect of over 30% in size
Method in brief: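 After 17.5 h of compound exposure at 37 C, ERR cells are incubated with CellTiter-Fluor for 30 min and fluorescence intensity serves as the viability measure.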

[7] = qHTS assay to identify small molecule agonists of the constitutive androstane receptor (CAR) signaling pathway - cell viability counter screen (AID 1224836); also: series mostly up to about 92 µM; nearly all actives have a fitted effect of over 45% in size
Method in brief: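 HepG2 cells stably carrying hCAR and a CYP2B6-2.2kb reporter; 15-concentration compounds plus PK11195 (final 0.75 uM), 23 hr at 37 C/5% CO2. Viability read by CellTiter-Fluor fluorescence.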

[8] = qHTS assay to identify small molecule antagonists of the constitutive androstane receptor (CAR) signaling pathway - cell viability counter screen (AID 1224837); also: series mostly up to about 92 µM; nearly all actives have a fitted effect of over 45% in size
Method in brief: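 Counter screen run in HepG2-CYP2B6-hCAR cells: 4 hr settle, compound titration (15 concentrations) with 50 nM CITCO, 23 hr at 37 C/5% CO2, CellTiter-Fluor fluorescence.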

[9] = qHTS assay to identify small molecule antagonists of the estrogen related receptor signaling pathway with the pleiotropic PPARgamma coactivator (PGC) from Tox21 10K library - cell viability counter screen (AID 1224840; active = well fitted cell-killing curve with a large enough effect in the repeat runs, not every such curve was filed as active; also: nearly all actives have a fitted effect of over 40% in size)
Method in brief: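 Following seeding of 2,000 PGC/ERR cells/well and 6 hours' incubation, test compounds were delivered in DMSO. The plates then sat 17.5 hours at 37 C before a fluorogenic live-cell protease reagent (CellTiter-Fluor) was read after 30 min.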

[10] = target: Nuclear receptor subfamily 1 group I member 3 (Homo sapiens) (UniProt Q14994); assay: qHTS assay to identify small molecule antagonists of the constitutive androstane receptor (CAR) signaling pathway (AID 1224838);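 also: HepG2 cells stably expressing hCAR with CYP2B6 luciferase reporter stimulated by CITCO; nearly all actives have a fitted effect of over 40% in size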
Method in brief: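 Cell line: HepG2 double-stable for hCAR and CYP2B6-2.2kb reporter. Agonist: CITCO, 50 nM final. Compounds: 15 concentrations, 24 h, 37 C. Detection: ONE-Glo luminescence.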

[11] = target: Nuclear receptor subfamily 1 group I member 3 (Homo sapiens) (UniProt Q14994); assay: qHTS assay to identify small molecule agonists of the constitutive androstane receptor (CAR) signaling pathway (AID 1224839);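 also: HepG2 cells stably carrying human CAR and a CYP2B6 luciferase reporter; series mostly up to about 92 µM; nearly all actives have a fitted effect of over 15% in size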
Method in brief: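 HepG2 cells stably co-transfected with hCAR and a CYP2B6-2.2kb luciferase reporter; compounds at 15 concentrations with 0.75 uM PK11195 present. After 24 hr at 37 C, luciferase read by ONE-Glo luminescence.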

[12] = target: Luciferin 4-monooxygenase (Photinus pyralis) (UniProt P08659); assay: qHTS assay to identify small molecule inhibitors of firefly luciferase (AID 1224835); also: series mostly up to about 120 µM; nearly all actives have a fitted effect of over 25% in size
Method in brief: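 Quantitative HTS format; KM concentrations of both substrates. Purified P. pyralis FLuc activity quantified from luminescence images.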

[13] = qHTS assay to identify small molecule antagonists of the estrogen related receptor signaling pathway with the pleiotropic PPARgamma coactivator (PGC) from Tox21 10K library (AID 1224841; call rule not given here; also: series mostly up to about 92 µM; actives are mostly falling curves and most rising ones were filed inactive; nearly all actives have a fitted effect of over 50% in size)
Method in brief: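 qHTS antagonist format: PGC/ERR cells, 2k/well, compound in DMSO by pin transfer after 6 h attachment, 18 h treatment at 37 C, One-Glo luminescence read at 30 min.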

[14] = qHTS assay to identify small molecule antagonists of the estrogen related receptor (ERR) signaling pathway - cell viability counter screen (AID 1224818); also: series mostly up to about 46 µM
Method in brief: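 After a 6 h pre-incubation, ERR cells were dosed by pin tool with compounds, positive/negative controls or DMSO alone. Following 17.5 h at 37 C and 30 min with CellTiter-Fluor, fluorescence was recorded.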

[15] = qHTS assay to identify small molecule antagonists of the estrogen related receptor (ERR) signaling pathway (AID 1224819;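 also: luminescence from an ERR-driven luciferase reporter measured with One-Glo reagent; series mostly up to about 46 µM; nearly all actives have a fitted effect of over 50% in size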)
Method in brief: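 Luminescence readout (One-Glo, 30 min, RT) of ERR cell line after 18 h compound exposure at 37 C; cells seeded 2,000/well, pre-incubated 6 h, compounds pinned from DMSO stocks.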

[16] = qHTS assay to identify small molecule agonists of the estrogen related receptor (ERR) signaling pathway (AID 1224820)
Method in brief: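 Quantitative HTS of the LOPAC library used NTP ERR reporter cells treated 18 h at 37 C. Signal is luminescence after One-Glo addition and a 30 min room-temperature incubation.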

[17] = test system: estrogen-related receptor alpha (ERRalpha) with PGC-1alpha coactivator, human; assay: qHTS assay to identify small molecule antagonists of the estrogen related receptor signaling pathway with the pleiotropic PPARgamma coactivator (PGC) (AID 1224821; calls by dose curve)
Method in brief: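 Quantitative HTS for antagonism: PGC/ERR cells received compounds after 6 h attachment and were incubated 18 h at 37 C, with luminescence (One-Glo) as the endpoint.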

[18] = qHTS assay to identify small molecule antagonists of the estrogen related receptor signaling pathway with the pleiotropic PPARgamma coactivator (PGC) cell viability counter screen (AID 1224822; also: series mostly up to about 46 µM)
Method in brief: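 PGC/ERR cells were plated at 2,000 per well and allowed 6 h to settle before compound addition. Following 17.5 h at 37 C, CellTiter-Fluor reagent was added and fluorescence was read 30 min later.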

[19] = qHTS assay to identify small molecule agonists of the estrogen related receptor signaling pathway with the pleiotropic PPARgamma coactivator (PGC) (AID 1224823)
Method in brief: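 Cell-based luciferase assay in the NTP-supplied PGC/ERR line, 2,000 cells/well; 18 h compound exposure at 37 C, luminescence after One-Glo.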

[20] = qHTS assay to identify small molecule agonists of the estrogen related receptor signaling pathway with the pleiotropic PPARgamma coactivator (PGC) from Tox21 10K library (AID 1224842); also: nearly all actives have a fitted effect of over 15% in size; also: potency is read from the fitted curve at half-maximal effect
Method in brief: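 PGC/ERR reporter cells (NTP line) were seeded 2,000 per well, rested 6 h at 37 C/5% CO2, then pin-dosed with compounds in DMSO for 18 h at 37 C; luciferase read by One-Glo luminescence after 30 min at room temperature.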

Chain of Retinoic acid receptor RXR-alpha (Homo sapiens) (P19793 whole entry, looked up): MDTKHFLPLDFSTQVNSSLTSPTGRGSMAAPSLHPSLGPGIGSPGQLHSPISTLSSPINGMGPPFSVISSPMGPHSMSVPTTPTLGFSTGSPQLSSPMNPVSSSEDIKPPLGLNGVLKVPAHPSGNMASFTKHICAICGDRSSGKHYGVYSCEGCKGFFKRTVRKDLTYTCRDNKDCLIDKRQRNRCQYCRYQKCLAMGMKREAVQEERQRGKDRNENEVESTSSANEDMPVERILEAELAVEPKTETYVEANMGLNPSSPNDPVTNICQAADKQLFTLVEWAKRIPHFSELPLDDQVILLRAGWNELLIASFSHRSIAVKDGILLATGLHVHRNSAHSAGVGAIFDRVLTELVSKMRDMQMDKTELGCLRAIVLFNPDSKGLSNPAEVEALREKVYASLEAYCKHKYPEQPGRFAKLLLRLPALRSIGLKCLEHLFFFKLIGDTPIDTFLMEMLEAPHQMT
Chain of Luciferin 4-monooxygenase (Photinus pyralis) (P08659 whole entry, looked up): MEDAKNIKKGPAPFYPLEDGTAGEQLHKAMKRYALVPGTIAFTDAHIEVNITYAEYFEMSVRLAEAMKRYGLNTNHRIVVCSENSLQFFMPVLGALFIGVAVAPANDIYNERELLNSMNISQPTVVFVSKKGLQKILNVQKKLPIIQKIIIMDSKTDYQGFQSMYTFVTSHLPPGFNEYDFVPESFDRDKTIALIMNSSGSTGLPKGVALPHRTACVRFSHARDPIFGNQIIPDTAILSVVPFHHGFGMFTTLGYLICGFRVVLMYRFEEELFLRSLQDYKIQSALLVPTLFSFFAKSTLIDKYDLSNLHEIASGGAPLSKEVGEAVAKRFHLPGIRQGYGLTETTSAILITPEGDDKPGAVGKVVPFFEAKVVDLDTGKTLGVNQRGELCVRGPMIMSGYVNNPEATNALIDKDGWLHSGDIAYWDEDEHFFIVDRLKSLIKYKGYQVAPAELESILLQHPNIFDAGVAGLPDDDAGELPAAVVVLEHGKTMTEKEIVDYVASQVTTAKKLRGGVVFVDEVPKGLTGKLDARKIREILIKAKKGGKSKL
Chain of Nuclear receptor subfamily 1 group I member 3 (Homo sapiens) (Q14994 whole entry, looked up): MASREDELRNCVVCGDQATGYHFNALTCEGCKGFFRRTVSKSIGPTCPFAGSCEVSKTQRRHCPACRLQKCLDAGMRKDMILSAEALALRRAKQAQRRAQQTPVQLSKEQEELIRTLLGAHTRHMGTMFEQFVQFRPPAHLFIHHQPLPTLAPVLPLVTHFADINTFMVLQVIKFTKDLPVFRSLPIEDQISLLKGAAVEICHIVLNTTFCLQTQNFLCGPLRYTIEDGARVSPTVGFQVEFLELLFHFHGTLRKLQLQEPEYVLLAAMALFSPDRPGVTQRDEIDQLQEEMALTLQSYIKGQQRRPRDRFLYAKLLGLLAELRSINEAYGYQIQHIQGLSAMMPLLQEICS

Compound | Potency [1] | Potency [2] | Potency [3] | Potency [4] | Potency [5] | Potency [6] | Potency [7] | Potency [8] | Potency [9] | Potency [10] | Potency [11] | Potency [12] | Potency [13] | outcome [14] | Potency [15] | outcome [16] | Potency [17] | outcome [18] | outcome [19] | Potency [20]
CNc1c2c(nn1C)CCCC2 | inactive | inactive | inactive | inactive | inactive | inactive | inactive | inactive | inactive |  |  |  |  |  |  |  |  |  |  | 
CCCCCC | inactive | inactive | inactive | inactive | inactive | inactive | inactive | inactive | inactive | inactive | inactive |  |  |  |  |  |  |  |  | 
O=c1[nH]c2cc(C(F)(F)F)c(N3CCOCC3)cc2n(CP(=O)(O)O)c1=O | inactive | inactive | inactive | inactive | inactive | inactive | inactive |  | inactive | inactive | inactive | inactive |  |  |  |  |  |  |  | 
CCCCCCC(CO)CCCC (stereo not given) | inactive | inactive | inactive | inactive | inactive | inactive | inactive | inactive | inactive | inactive | inactive |  |  |  |  |  |  |  |  | 
CC(C)(O)CCc1ccccc1 | inactive | inactive | inactive | inactive | inactive | inactive | inactive | inactive | inactive |  |  | inactive |  |  |  |  |  |  |  | 
CC1CCC(C(C)CS)CC1S (stereo not given) | inactive | inactive | inactive | inactive | inactive | inactive | inactive | inactive | inactive |  |  |  | inactive |  |  |  |  |  |  | 
CC(=O)OC(C)C[N+](C)(C)C (stereo not given) | inactive | inactive | inactive | inactive |  | inactive | inactive | inactive | inactive | inactive | inactive | inactive | inactive | inactive | inactive | inactive | inactive | inactive | inactive | inactive
O=P(O)(O)Oc1ccccc1 | inactive | inactive | inactive | inactive | inactive | inactive | inactive | inactive | inactive |  |  | inactive |  |  |  |  |  |  |  | 
CCC(CO)(CO)CO | inactive | inactive | inactive | inactive | inactive | inactive | inactive | inactive | inactive |  |  | inactive |  |  |  |  |  |  |  | 
CC(C)COC(=O)COc1cc(Cl)c(Cl)cc1Cl | inactive | inactive | inactive | inactive | inactive | inactive | inactive | inactive | inactive | inactive | inactive |  | inactive |  |  |  |  |  |  | inactive
COc1ccc(N)c([N+](=O)[O-])c1 | inactive | inactive | inactive | inactive | inactive |  | inactive | inactive | inactive | inactive | inactive | inactive |  |  |  |  |  |  |  | 
CCCCC(CC)COS(=O)(=O)O (stereo not given) | inactive | inactive | inactive | inactive | inactive | inactive | inactive | inactive | inactive |  |  | inactive | inactive |  |  |  |  |  |  | inactive
CC(CN(CCN(CC(C)OCCO)CC(C)OCCO)CC(C)OCCO)OCCO (stereo not given) | inactive | inactive | inactive | inactive | inactive | inactive | inactive |  | inactive |  |  | inactive |  |  |  |  |  |  |  | 
C=CCOC(=O)COCCC(C)C | inactive | inactive | inactive | inactive | inactive | inactive | inactive |  | inactive | inactive | inactive |  |  |  |  |  |  |  |  | 
CC(O)Cn1cnc2c1c(=O)n(C)c(=O)n2C (stereo not given) | inactive | inactive | inactive |  | inactive | inactive | inactive |  | inactive |  |  | inactive | inactive |  |  |  |  |  |  | inactive
O=C1OC[C@H](Cc2cccc(O)c2)[C@H]1Cc1cccc(O)c1 | inactive | inactive | inactive | inactive |  | inactive | inactive | inactive | inactive |  | inactive | inactive |  |  |  |  |  |  |  | 
CC[C@H]1OC(=O)[C@H](C)[C@@H](O[C@H]2C[C@@](C)(OC)[C@@H](O)[C@H](C)O2)[C@H](C)[C@@H](O[C@@H]2O[C@H](C)C[C@H](N(C)C)[C@H]2O)[C@](C)(O)C[C@@H](C)C(=O)[C@H](C)[C@@H](O)[C@]1(C)O | inactive | inactive | inactive | inactive |  | inactive | inactive | inactive | inactive | inactive | inactive |  |  |  |  |  |  |  |  | 
NC(=O)c1ccccc1[N+](=O)[O-] | inactive | inactive | inactive | inactive |  | inactive | inactive | inactive | inactive |  |  | inactive |  |  |  |  |  |  |  | 
Cc1cccc2sc(N)nc12 | inactive | inactive | inactive | inactive |  | inactive | inactive | inactive | inactive | inactive |  |  |  |  |  |  |  |  |  | 
CC(C)c1ccc(C#N)cc1 | inactive | inactive | inactive | inactive |  | inactive | inactive | inactive | inactive |  | inactive | inactive | inactive |  |  |  |  |  |  | inactive
Nc1c(Cl)cc(Cl)cc1[N+](=O)[O-] | inactive | inactive | inactive |  | inactive | inactive | inactive | inactive | inactive | inactive | inactive | inactive | inactive |  |  |  |  |  |  | 5.45 µM (active)
COc1ccc(CCN(C)CCCN2CCc3cc(OC)c(OC)cc3CC2=O)cc1OC | inactive | inactive | inactive | inactive |  | inactive | inactive |  | inactive | inactive | inactive | inactive |  |  |  |  |  |  |  | 
O=C(c1ccccc1)C1CCC1 | inactive | inactive | inactive | inactive |  | inactive | inactive | inactive | inactive | inactive | inactive | inactive |  |  |  |  |  |  |  | 
